# “And” between values parts separate entries of the source, which are not always exact repeats. Identical values can stand only once. Results filed as inconclusive are left out. More than one record can exist for a structure, and the calls need not agree. The source made the active and inactive calls. How the source made its calls, unless noted: active means hit-call score of the fitted dose curve at least 0.9, where 1 is the maximum; inconclusive means response in the unintended direction; inactive means score below 0.9.
# How the values were obtained:
# [1] = read-out: UDP glucuronosyltransferase (UGT1A1), UGT1A1 (gene 54658); assay: LTEA_HepaRG_UGT1A1: Life Technologies and Expression Analysis (LTEA) Assay for UDP glucuronosyltransferase (UGT1A1) using HepaRG (AID 2283538; active means hit-call score of the fitted dose curve at least 0.9, where 1 is the maximum; inactive means score below 0.9); conditions: mRNA level, 48 h; actives raise or lower the signal
# Summary of the method: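 mRNA induction or loss of UGT1A1, by TaqMan qRT-PCR, in duplicate HepaRG wells after 48 h exposure to half-log dilutions topping at 100 uM; DMSO (0.5%) served as baseline.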
# [2] = read-out: UDP glucuronosyltransferase (UGT1A6), UGT1A6 (gene 54578); assay: LTEA_HepaRG_UGT1A6: Life Technologies and Expression Analysis (LTEA) Assay for UDP glucuronosyltransferase (UGT1A6) using HepaRG (AID 2283539; active means hit-call score of the fitted dose curve at least 0.9, where 1 is the maximum; inactive means score below 0.9); conditions: mRNA level, 48 h; actives raise or lower the signal
# Summary of the method: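 Human HepaRG cells were dosed for 48 h in serum-free induction medium with 0.5% DMSO vehicle, eight-point half-log series from 100 uM, in duplicate. UGT1A6 mRNA was measured by qRT-PCR, normalized to ACTB, GAPDH, POLR2A, and fitted bidirectionally against DMSO.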
# [3] = read-out: X-box binding protein 1 (XBP1), XBP1 (gene 7494); assay: LTEA_HepaRG_XBP1: Life Technologies and Expression Analysis (LTEA) Assay for X-box binding protein 1 (XBP1) using HepaRG (AID 2283540; active means hit-call score of the fitted dose curve at least 0.9, where 1 is the maximum; inactive means score below 0.9); conditions: mRNA level, 48 h; actives raise or lower the signal
# Summary of the method: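 Differentiated human HepaRG cells in serum-free induction medium were exposed in duplicate for 48 h to eight half-log concentrations up to 100 uM in 0.5% DMSO. XBP1 mRNA was quantified by qRT-PCR, normalised to ACTB, GAPDH and POLR2A, with bidirectional fitting against DMSO.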
# [4] = LTEA_HepaRG_LDH_cytotoxicity: Cytotoxicity Assessment in the Life Technologies and Expression Analysis (LTEA) Assay (AID 2283563);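 on AC50: LDH activity released into spent culture medium as a marker of cell death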
# Summary of the method: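 Differentiated human HepaRG cells, plated 48 h beforehand, were switched to serum-free induction medium and exposed for 48 h to eight half-log concentrations (top 100 uM) in 0.5% DMSO. LDH was measured in spent medium; activity was fitted relative to DMSO vehicle.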
# [5] = ATG_XTT_Cytotoxicity: Cytotoxicity Assessment in the Attagene TRANS-FACTORIAL HepG2 Assay (AID 2283584);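 on AC50: cells exposed to compound for 24 h before reading; active means loss of viability signal versus DMSO baseline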
# Summary of the method: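 HepG2 human liver cells, transiently transfected with multiple GAL4-UAS reporter units, were dosed and read at 24 h by XTT as cell number. Loss of signal was fitted relative to DMSO negative control baseline.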
# [6] = TOX21_p53_BLA_p2_viability: Viability Assessment in the Tox21 HCT-116 p53 Agonism Beta-lactamase Assay, Phase 2 (AID 2283591);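 further: compound exposure lasted 16 h at 37 °C; actives lower the ATP signal meaning cytotoxicity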
# Summary of the method: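 HCT116 p53-bla cells, 4000/well, dosed after 5 h plating (217-fold dilution of DMSO stocks) and incubated 16 h at 37C. Viability taken as cellular ATP by CellTiter-Glo luminescence after 30 min RT; signal loss marks cytotoxicity.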
# [7] = target: Cellular tumor antigen p53 (Homo sapiens) (UniProt P04637); assay: TOX21_p53_BLA_p2_ratio: Tox21 HCT-116 p53 Agonism Beta-lactamase Assay, Ratio, Phase 2 (AID 2283592)
# Sequence of Cellular tumor antigen p53 (Homo sapiens) (P04637 whole entry, looked up): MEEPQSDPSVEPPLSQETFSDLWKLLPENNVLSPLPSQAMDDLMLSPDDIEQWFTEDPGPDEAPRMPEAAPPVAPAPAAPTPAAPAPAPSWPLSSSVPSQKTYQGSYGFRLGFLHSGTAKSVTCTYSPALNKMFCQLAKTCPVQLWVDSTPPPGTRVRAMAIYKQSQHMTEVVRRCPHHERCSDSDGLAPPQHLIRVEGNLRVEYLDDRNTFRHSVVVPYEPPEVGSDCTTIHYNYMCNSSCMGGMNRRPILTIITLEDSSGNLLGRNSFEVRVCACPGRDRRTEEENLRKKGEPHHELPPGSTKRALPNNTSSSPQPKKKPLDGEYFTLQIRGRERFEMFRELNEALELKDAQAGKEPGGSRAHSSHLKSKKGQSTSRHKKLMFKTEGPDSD
# Summary of the method: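 Ratio endpoint: beta-lactamase cleavage of CCF4-AM, blue (460 nm) over green (530 nm). HCT116 reporter line; 16 h treatment, 37C; substrate 2 h RT.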
# [8] = TOX21_p53_BLA_p3_viability: Viability Assessment in the Tox21 HCT-116 p53 Agonism Beta-lactamase Assay, Phase 3 (AID 2283593);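 further: cells exposed to compound for 16 h before reading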
# Summary of the method: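 HCT116 cells, 4000/well, dosed 5 h after plating by pin transfer (217-fold dilution from DMSO stock) and incubated 16 h at 37C, 5% CO2. Viability read as ATP luminescence with CellTiter-Glo after 30 min at room temperature.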
# [9] = target: Cellular tumor antigen p53 (Homo sapiens) (UniProt P04637); assay: TOX21_p53_BLA_p3_ratio: Tox21 HCT-116 p53 Agonism Beta-lactamase Assay, Ratio, Phase 3 (AID 2283596)
# Summary of the method: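 Cells were seeded at 4000/well, rested 5 h at 37C, then dosed with DMSO compound solutions (217-fold dilution) for 16 h. CCF4-AM substrate was loaded for 2 h at room temperature, and the 460/530 nm emission ratio was fitted for gain of signal versus DMSO.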
# [10] = TOX21_p53_BLA_p4_viability: Viability Assessment in the Tox21 HCT-116 p53 Agonism Beta-lactamase Assay, Phase 4 (AID 2283597);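 further: hits lower the luminescence signal meaning cytotoxicity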
# Summary of the method: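 Cytotoxicity was inferred from loss of CellTiter-Glo luminescence. HCT116 cells had been dosed with compounds after 5 h plating, incubated 16 h at 37C and 5% CO2, and exposed to the CCF4-AM substrate for 2 h.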
smiles,measurement,setting,value
CCCOC(=O)c1ccc(O)cc1,outcome,[1],inactive
same,outcome,[2],inactive
same,outcome,[3],inactive
same,outcome,[4],inactive
same,outcome,[5],inactive
same,outcome,[6],inactive
same,outcome,[7],inactive
same,outcome,[8],inactive
same,outcome,[9],inactive
same,outcome,[10],inactive
Oc1cccc(O)c1,outcome,[1],inactive
same,outcome,[2],inactive
same,outcome,[3],inactive
same,outcome,[4],inactive
same,outcome,[5],inactive
same,outcome,[6],inactive
same,outcome,[7],inactive
same,outcome,[8],inactive
same,outcome,[10],inactive
O=[N+]([O-])c1ccc(O)cc1,outcome,[1],inactive
same,outcome,[2],inactive
same,outcome,[3],inactive
same,outcome,[4],inactive
same,outcome,[5],inactive
same,outcome,[6],inactive
same,outcome,[7],inactive
same,outcome,[8],inactive
same,outcome,[10],inactive
O=c1c(-c2ccc(O)cc2)coc2cc(O)ccc12,outcome,[1],inactive
same,outcome,[2],inactive
same,outcome,[3],inactive
same,outcome,[4],inactive
same,outcome,[5],inactive
same,outcome,[6],inactive
same,outcome,[7],inactive
same,outcome,[8],inactive
same,outcome,[10],inactive
CCCCC(CC)COC(=O)CCCCC(=O)OCc1ccccc1 (stereo not given),outcome,[1],inactive
same,outcome,[2],inactive
same,outcome,[3],inactive
same,outcome,[4],inactive
same,outcome,[5],inactive
same,outcome,[6],inactive
same,outcome,[7],inactive
same,outcome,[9],inactive
OCCC(F)(F)C(F)(F)C(F)(F)C(F)(F)C(F)(F)C(F)(F)F,outcome,[1],inactive
same,outcome,[2],inactive
same,outcome,[3],inactive
same,outcome,[4],inactive
same,outcome,[5],inactive
C#C[C@]1(O)CC[C@H]2[C@@H]3CCC4=CC(=O)CC[C@@H]4[C@H]3CC[C@@]21C,AC50,[1],2.19 µM (active)
same,outcome,[2],inactive
same,outcome,[3],inactive
same,outcome,[4],inactive
same,outcome,[5],inactive
CCCCCCCCC(=O)O,outcome,[1],inactive
same,outcome,[2],inactive
same,outcome,[3],inactive
same,outcome,[4],inactive
same,outcome,[5],inactive
same,outcome,[6],inactive
same,outcome,[7],inactive
same,outcome,[8],inactive
same,outcome,[9],inactive
same,outcome,[10],inactive
CCCCCCCC(=O)O,outcome,[1],inactive
same,outcome,[2],inactive
same,outcome,[3],inactive
same,outcome,[4],inactive
same,outcome,[5],inactive
same,outcome,[6],inactive
same,outcome,[7],inactive
same,outcome,[8],inactive
same,outcome,[9],inactive
same,outcome,[10],inactive
Oc1cc2ccccc2c2ccccc12,outcome,[1],inactive
same,outcome,[2],inactive
same,outcome,[3],inactive
same,outcome,[4],inactive
same,AC50,[5],16.6 µM (active) and 16.3 µM (active)
same,AC50,[6],15.2 µM (active)
same,AC50,[7],46.1 µM (active)
same,AC50,[8],14.5 µM (active)
same,AC50,[10],12.2 µM (active)
CCCCCCCCCCCCCCCS(=O)(=O)Oc1ccccc1,AC50,[1],8.01 µM (active)
same,outcome,[2],inactive
same,outcome,[3],inactive
same,outcome,[4],inactive
same,outcome,[5],inactive
same,outcome,[6],inactive
same,outcome,[7],inactive
same,outcome,[8],inactive
same,outcome,[10],inactive
CCC(=C(c1ccc(O)cc1)c1ccc(OCCN(C)C)cc1)c1ccccc1,outcome,[1],inactive
same,outcome,[2],inactive
same,outcome,[3],inactive
same,AC50,[4],80.5 µM (active)
same,AC50,[5],18.4 µM (active) and 34.2 µM (active) and 6.67 µM (active)
COC(=O)CCCCC(=O)OC,outcome,[1],inactive
same,outcome,[2],inactive
same,outcome,[3],inactive
same,outcome,[4],inactive
same,outcome,[5],inactive
same,outcome,[6],inactive
same,outcome,[7],inactive
same,outcome,[8],inactive
same,outcome,[10],inactive
c1ccc2cc3c(ccc4ccccc43)cc2c1,AC50,[1],4.24 µM (active)
same,outcome,[2],inactive
same,AC50,[3],17.2 µM (active)
same,outcome,[4],inactive
same,outcome,[5],inactive
same,outcome,[6],inactive
same,outcome,[7],inactive
same,outcome,[8],inactive
same,outcome,[10],inactive
Nc1cccc2c(N)cccc12,outcome,[1],inactive
same,outcome,[2],inactive
same,outcome,[3],inactive
same,outcome,[4],inactive
same,outcome,[5],inactive
same,outcome,[6],inactive
same,outcome,[7],inactive
same,outcome,[8],inactive
same,outcome,[10],inactive
COCC(C)OCC(C)O (stereo not given),outcome,[1],inactive
same,outcome,[2],inactive
same,AC50,[3],50 µM (active)
same,outcome,[4],inactive
same,outcome,[5],inactive
O=C(O)c1ccccc1C(c1ccc(O)cc1)c1ccc(O)cc1,outcome,[1],inactive
same,outcome,[2],inactive
same,outcome,[3],inactive
same,outcome,[4],inactive
OC1CCC(C2CCCCC2)CC1 (stereo not given),outcome,[1],inactive
same,outcome,[2],inactive
same,outcome,[3],inactive
same,outcome,[4],inactive
same,outcome,[5],inactive
same,outcome,[6],inactive
same,outcome,[7],inactive
same,outcome,[8],inactive
same,outcome,[9],inactive
OCCC(F)(F)C(F)(F)C(F)(F)C(F)(F)C(F)(F)C(F)(F)C(F)(F)C(F)(F)F,outcome,[1],inactive
same,outcome,[2],inactive
same,outcome,[3],inactive
same,outcome,[4],inactive
same,outcome,[5],inactive
same,outcome,[6],inactive
same,outcome,[7],inactive
CC(=O)CC(C)(C)O,outcome,[1],inactive
same,outcome,[2],inactive
same,outcome,[3],inactive
same,outcome,[4],inactive
same,outcome,[5],inactive
same,outcome,[6],inactive
same,outcome,[7],inactive
same,outcome,[8],inactive
CC(C)(C)c1cccc(C(C)(C)C)c1O,outcome,[1],inactive
same,outcome,[2],inactive
same,outcome,[3],inactive
same,outcome,[4],inactive
same,outcome,[5],inactive
same,outcome,[6],inactive
same,outcome,[7],inactive
same,outcome,[8],inactive
same,outcome,[10],inactive
CC#C[C@]1(O)CC[C@H]2[C@@H]3CCC4=CC(=O)CCC4=C3[C@@H](c3ccc(N(C)C)cc3)C[C@@]21C,AC50,[1],77.2 µM (active)
same,AC50,[2],79.8 µM (active)
same,AC50,[3],53.4 µM (active)
same,AC50,[4],11.5 µM (active)
same,outcome,[5],inactive
same,outcome,[6],inactive
same,AC50,[7],45.2 µM (active) and 19.9 µM (active)
same,outcome,[8],inactive
same,outcome,[10],inactive
CCCCCCCCCCCCN1CCCC1=O,outcome,[1],inactive
same,outcome,[2],inactive
same,outcome,[3],inactive
same,outcome,[4],inactive
same,AC50,[5],155 µM (active)
same,outcome,[6],inactive
same,outcome,[7],inactive
same,AC50,[8],69.8 µM (active)
same,AC50,[9],67.1 µM (active)
same,outcome,[10],inactive
CC[C@H](c1ccc(O)cc1)[C@@H](CC)c1ccc(O)cc1,AC50,[1],83.3 µM (active)
same,outcome,[2],inactive
same,AC50,[3],85.6 µM (active)
same,AC50,[4],76.1 µM (active)
same,AC50,[5],144 µM (active) and 133 µM (active) and 164 µM (active)
same,outcome,[5],inactive
same,AC50,[6],61.7 µM (active)
same,outcome,[6],inactive
same,AC50,[7],66.6 µM (active)
same,outcome,[7],inactive
same,outcome,[8],inactive
same,AC50,[10],57.8 µM (active)
same,outcome,[10],inactive
Cc1oc(-c2ccccc2)nc1CCOc1ccc(C[C@H](Nc2ccccc2C(=O)c2ccccc2)C(=O)O)cc1,AC50,[1],23.1 µM (active)
same,AC50,[2],16.8 µM (active)
same,outcome,[3],inactive
same,AC50,[4],28.7 µM (active)
same,outcome,[5],inactive
same,AC50,[6],7.33 µM (active)
same,AC50,[7],72.3 µM (active)
same,AC50,[8],10.7 µM (active)
same,AC50,[10],6.19 µM (active)
CCOC(=O)CC(O)(CC(=O)OCC)C(=O)OCC,outcome,[1],inactive
same,outcome,[2],inactive
same,outcome,[3],inactive
same,outcome,[4],inactive
same,outcome,[5],inactive
same,outcome,[6],inactive
same,outcome,[7],inactive
CC(C)(C)c1ccc(O)c(C(C)(C)C)c1,outcome,[1],inactive
same,outcome,[2],inactive
same,outcome,[3],inactive
same,outcome,[4],inactive
same,outcome,[5],inactive
same,AC50,[6],42.4 µM (active)
same,outcome,[6],inactive
same,outcome,[7],inactive
same,AC50,[8],63.6 µM (active) and 86.7 µM (active)
same,AC50,[10],42.7 µM (active)
same,outcome,[10],inactive
CN1CCC[C@H]1c1cccnc1,outcome,[1],inactive
same,outcome,[2],inactive
same,outcome,[3],inactive
same,outcome,[4],inactive
same,outcome,[5],inactive
ClC1=C(Cl)C(Cl)(Cl)C(Cl)=C1Cl,outcome,[1],inactive
same,outcome,[2],inactive
same,outcome,[3],inactive
same,outcome,[4],inactive
same,outcome,[5],inactive
same,outcome,[6],inactive
same,outcome,[7],inactive
same,AC50,[8],5.7 µM (active) and 3.42 µM (active)
same,AC50,[9],19.2 µM (active) and 2.22 µM (active)
same,outcome,[10],inactive
CC(C)(C)CC(C)(C)c1ccc(O)c(-n2nc3ccccc3n2)c1,AC50,[1],17.4 µM (active)
same,outcome,[2],inactive
same,outcome,[3],inactive
same,outcome,[4],inactive
same,outcome,[5],inactive
same,outcome,[6],inactive
same,outcome,[7],inactive
same,AC50,[8],38.6 µM (active)
same,outcome,[8],inactive
same,outcome,[10],inactive
O=C(O)Cc1cc(I)c(Oc2cc(I)c(O)c(I)c2)c(I)c1,AC50,[1],61.5 µM (active)
same,AC50,[2],62.2 µM (active)
same,outcome,[3],inactive
same,AC50,[4],61.9 µM (active)
same,outcome,[5],inactive
same,AC50,[6],24.1 µM (active)
same,outcome,[7],inactive
same,AC50,[8],46.1 µM (active)
same,AC50,[10],30.9 µM (active)

# — PubChem BioAssay (EPA / NIEHS)
